Source: PubChem
Shown are actives, neighbours in structure and some others; about 11% of the full set was active somewhere.
Tau FP inhib – inhibitors of human tau fibril formation; P10636; K18 P301L tau heparin fibrillization, Alexa594 FP, 6 h; Potency, µM (titrated, usually from 57.7 µM), inactives show at the top dose activity, negative = inhibition, hits mostly inhibitors; hit rate 0.39% among 280,000; AID 1468; note: potency is the fitted concentration of half-maximal effect; nearly all actives have a fitted effect of over 55% in size
Target sequence (P10636 561-689 P618L limits assumed): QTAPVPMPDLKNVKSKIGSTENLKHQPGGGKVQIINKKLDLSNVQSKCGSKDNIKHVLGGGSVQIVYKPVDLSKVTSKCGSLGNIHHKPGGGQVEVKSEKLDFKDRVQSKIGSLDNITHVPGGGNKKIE
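Steps: dispense K18 P301L tau (15 uM plus 0.24 uM Alexa 594 tracer, final) in pH 7 sodium acetate; add compound; add heparin (20 uM final); incubate 6 hr, 37 C; add ThT (30 uM final); after 1 hr ambient, read FP.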
Sfp inh – Sfp phosphopantetheinyl transferase inhibition; AID 1490; Potency, µM, for inactives: largest response in the series, negative = inhibition, hits mostly inhibitors; Q9F4F7; Biochemical Sfp PPTase activity, qHTS; hit rate 3.5% among 310,000;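 note: the enzyme is Sfp with the accession as filed and its product quenches rhodamine fluorescence; potency is the fitted concentration of half-maximal effect; 0% = enzyme reaction without inhibitor and -100% = no enzyme wells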
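Reaction rates are the 30-min fluorescence difference (ex 525, em 598 nm) in wells containing 15 nM Sfp, 5 uM rhodamine-CoA and 12.5 uM BHQ-2-YbbR at pH 7.6 with 10 mM MgCl2.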
Tau fluor counter – counter-screen for tau fibril formation inhibitors; tau K18 P301L Alexa594 fluorescence, heparin fibrillization; Potency, µM (highest dose often 57.7 µM), for the others: at the highest dose activity change, negative = decrease; hit rate 0.93% among 280,000; AID 1463; note: potency is the fitted concentration of half-maximal effect; nearly all actives have a fitted effect of over 55% in size
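Human K18 P301L tau (15 uM unlabeled plus 0.24 uM Alexa 594-labeled, final) in 100 mM sodium acetate pH 7 was mixed with compound and 20 uM heparin and incubated 6 hr at 37 C.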
Coupling enz – inhibits coupling enzyme system, counter-screen for aldolase hits; coupling enzyme system counterscreen, AmpLite Red fluorescence; activity change, negative = inhibition, % at 58.2 µM, hits read low; hit rate 0.67% among 290,000; AID 2472; in the data active = activity change below about -30%
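Compounds tested against the coupling enzymes alone at 57.5 uM final; readout was AmpLite Red fluorescence (525/598 nm) after 20 min at RT.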
Tau fibril ThT – inhibitors of human tau fibril formation, thioflavin T binding; P10636; recombinant tau K18 P301L, heparin-induced fibrillization, ThT fluorescence; hit rate 2.1% among 270,000; Potency, µM (doses to about 57.4 µM), for the others: at the highest dose activity, negative = inhibition, hits mostly inhibitors; AID 1460; note: potency is the fitted concentration of half-maximal effect; nearly all actives have a fitted effect of over 55% in size
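ThT emission at 510 nm, taken 1 hr after adding 30 uM dye, quantifies aggregates formed when 20 uM heparin acts on human tau K18 P301L for 6 hr at 37 C.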
G9a block – G9a (human) methyltransferase inhibition; G9a H3K9 monomethylation, AlphaScreen, 2 h; Potency, µM (series often up to 102 µM), without a hit: top-dose activity, negative = inhibition, actives largely listed as inhibitors; hit rate 8.8% among 350,000; AID 504332; note: potency is the fitted concentration of half-maximal effect; nearly all actives have a fitted effect of over 75% in size
Target sequence (Q96KQ7 913-1193 limits assumed): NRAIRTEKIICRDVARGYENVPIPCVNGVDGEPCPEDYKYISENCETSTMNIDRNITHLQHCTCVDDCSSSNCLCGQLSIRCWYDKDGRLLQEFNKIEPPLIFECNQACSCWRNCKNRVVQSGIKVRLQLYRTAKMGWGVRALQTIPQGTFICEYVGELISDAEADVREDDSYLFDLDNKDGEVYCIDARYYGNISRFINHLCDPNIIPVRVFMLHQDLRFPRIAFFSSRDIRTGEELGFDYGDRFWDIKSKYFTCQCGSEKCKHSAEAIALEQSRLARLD
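Readings reflect AlphaScreen signal from monomethyl-H3K9 antibody detection. HMT at 20 nM; substrate b-H3K9 500 nM; cofactor SAM 20 uM; 2 h RT reaction; compounds tested as titrations in qHTS with 15 min preincubation.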
* = called active by the depositor; u = inconclusive; x = no result given; [ ] = another dose, or the depositor's remark. Unless noted, calls come from the whole dose curve; as a rule, active = well fitted curve in the direction sought with a large enough effect; inconclusive = small, poorly fitted or top-dose-only effect, or another doubt; inactive = no such curve, though single readings can be large; an effect the other way counts as inactive or inconclusive. Unless noted, % is set by controls: 0 for no effect and ±100 for the full control effect.

SMILES | Tau FP inhib | Sfp inh | Tau fluor counter | Coupling enz | Tau fibril ThT | G9a block
O=C1c2ccccc2NC(c2ccc([N+](=O)[O-])cc2)N1O (stereo not given) | 8% | -6% | 2% | 0 | -4% | 56µM*
Cc1cccc(NC(=O)CC2(CC(=O)O)CCCC2)c1 | x | 16% | x | 0 | x | 20%
O=C(O)c1cccc(-n2cccc2/C=C/[N+](=O)[O-])c1 | -9% | 32µM* | -5% | -9 | u | 10µM*
CC(C)NC(=O)C1CCC(Cn2c(=O)c3sccc3n(CC(=O)Nc3ccccc3)c2=O)CC1 (stereo not given) | -13% | x | 11% | x | 8% | 6%[59 µM]
Cc1ccccc1OCCOc1ccccc1C=C(C#N)C#N | -14% | -23% | -14% | 1 | u | 18%[59 µM]
Cc1ccc(C)c(NC(=O)CSc2nnc(NC(=O)Nc3ccccc3)s2)c1 | u | x | -8% | x | 3% | 7%[59 µM]
CC1=NOC(=O)/C1=C/c1ccc(O)c(Cl)c1 | x | -35% | x | 1 | x | 50µM*
FC(F)(F)c1cccc(NC(=S)NC(c2ccccc2)c2ccccc2)c1 | -18% | 45% | u | -1 | -5% | 49%[59 µM]
O=C(CNC(=O)c1ccc(Br)o1)Nc1cccc(S(=O)(=O)N2CCOCC2)c1 | x | x | x | x | x | 50µM*
Nc1nc(CSc2nc3ccccc3s2)nc(N2CCOCC2)n1 | 2% | 26% | -7% | 4 | -12% | 12%
CN(CCOc1ccc(Cl)cc1)CC(=O)Nc1ccc(OC(F)(F)F)cc1 | x | 10% | x | -9 | x | 5%[2.33 µM]
Cc1nn(-c2ccccn2)c2c1C(=O)C(Br)CC2 (stereo not given) | 3.2µM* | 4µM* | u | -64* | 2.8µM* | 1.3µM*
COc1cccc(C(C(=O)NCC2CCCO2)N(C(=O)Cn2nnc3ccccc32)c2ccccc2C(C)=O)c1OC (stereo not given) | x | 5% | x | 4 | x | -6%
CN(C(=O)COC(=O)/C=C/c1ccccc1[N+](=O)[O-])c1ccccc1 | -1% | 2% | -2% | 3 | -5% | 3%
Oc1c(C(c2cccs2)N2CCN(c3ccccc3)CC2)ccc2cccnc12 (stereo not given) | 2% | 40µM* | -5% | 2 | u | 1.3µM*
COc1ccc(S(=O)(=O)N2CCCC(C(=O)NCC3CCCO3)C2)cc1OC (stereo not given) | x | 19% | x | 0 | x | 10%
O=C(CCN1CCCC1)c1cccs1 | 9% | -21% | -10% | 5 | -22% | 25µM*
COc1ccccc1NC(=O)C1=C(C)NC2=C(C(=O)CC(c3ccc(OC)c(OC)c3)C2)C1c1coc2ccccc2c1=O (stereo not given) | -5% | 6% | -23% | -4 | -13% | 45µM*
CCOc1ccc(CNC(=O)CCS(=O)(=O)Cc2cccc(Cl)c2)cc1OC | 3% | -1% | -1% | 3 | 1% | 22%[59 µM]
Cc1ccc(-n2ncc3c(N4CCN(CCO)CC4)ncnc32)cc1Cl | u | x | -22% | x | -15% | -44%[59 µM]
CC(C)[C@@H]1NC(=O)c2cc([N+](=O)[O-])cc(I)c2NCCC[C@@H](C(N)=O)NC(=O)[C@H](CO)NC1=O | 3% | -16% | -12% | 1 | -16% | 40µM*
Cc1cn(C)c(CC(=O)NCc2ccccc2Cl)c1C(=O)O | 1% | x | 4% | x | 5% | 1%[59 µM]
CC(=O)N(C)c1ccc(NC(=S)Nc2cccc3ccccc23)cc1 | 4% | -12% | -24% | -36* | u | u
O=C(NCc1ccc2c(c1)OCO2)c1cc([N+](=O)[O-])ccc1N1CCCCC1 | 7% | 5% | -27% | 5 | u | 45µM*
CC(NCC(O)COc1ccccc1)C1COc2ccccc2O1 (stereo not given) | x | 8% | x | 0 | x | -11%
COc1ccc(C(=O)CSc2ncn[nH]2)cc1OC | -3% | -10% | 0% | -1 | 2% | u
Cc1cc(C)c2c(n1)sc1c(=O)n(-c3ccccc3C(F)(F)F)nnc12 | -9% | x | -9% | x | 0% | -30%[59 µM]
CN(C)CC(C)(C)CN=Cc1c(O)[nH]c2ccccc12 | -4% | 15% | -8% | 0 | -6% | 4%[59 µM]
O=C1/C(=C/c2ccc(O)c(O)c2)SC(=S)N1Nc1ccccc1 | -5% | -8% | 11µM*[quencher] | -4 | 5µM* | 10µM*
